# In PubChem BioAssay AID1259343 (VanderVen Lab, College of Veterinary Medicine, Cornell …, 2017):
# Among all 6,200 compounds or so, about 2,900 (47%) were called active. So high a share suggests a set chosen from earlier hits. The list shows a part of the results. A number with no mark means an inactive call. Rule as the data show it: active = inhibition above about 50%; inactive = the rest.
# Experiment: Mycobacterium tuberculosis growth inhibition, primary screen (AID 1259343)
# Conditions: inhibition: at 10 µM, stronger effect = higher value; outcome: 10 uM
row,Structure (SMILES),inhibition
1,Cc1ccc(Cl)c(OCCCOc2cccc3cccnc23)c1,71.6% (active)
2,O=C(NC1CCN(c2ccccc2C(=O)NCc2ccc(F)cc2)CC1)c1ccc(C(F)(F)F)cc1,-29.8%
3,Fc1cccc(Nc2cc3[nH]c(-c4cccc(F)c4)cc3cn2)c1,30.6%
4,CC(NC(=O)NCCc1ccc(F)cc1)c1ccccc1Br (configuration not stated),31.6%
5,CCc1cc(=O)[nH]c(-n2nc(C)cc2NC(=O)C2c3ccccc3Oc3ccccc32)n1,101% (active)
6,CC(=O)C1=NN(c2ccccc2)C2C(=O)N(c3ccc(Br)cc3)C(=O)C12 (configuration not stated),14.1%
7,C(#Cc1ccccc1)CN1CCN(C/C=C/c2ccccc2)CC1,80.2% (active)
8,Cc1nc2scc(-c3cccs3)c2c(=O)n1-n1cccc1,87.8% (active)
9,C=CCOc1ccc(S(=O)(=O)c2ccc(O)cc2)cc1,24.3%
10,CCCc1cc(=O)[nH]c(-n2nc(C)cc2NC(=O)C(C)(C)CCl)n1,102% (active)
11,O=C(c1ccc(N2CCCCC2)c([N+](=O)[O-])c1)N1CCc2ccccc21,23.8%
12,Cn1cc(C=NNc2ccccc2)c2ccccc21,-30.1%
13,CC(C)N(CC(=O)N(CCc1c[nH]c2ccccc12)Cc1ccc(C(C)(C)C)cc1)CC(O)COCc1ccco1 (configuration not stated),53.8% (active)
14,CC(C)CN(CC(=O)Nc1cc(C(C)(C)C)nn1-c1ccc(Cl)c(Cl)c1)C(=O)Nc1ccc(C(F)(F)F)cc1,38.3%
15,C#CCN(C)C(=O)c1ccc(-c2cccc(C(F)(F)F)c2)s1,23.8%
16,Clc1ccc(CN2CCN(Cc3cnc(CC4CCCC4)[nH]3)CC2)cc1,84.3% (active)
17,O=C(NCC12CC3CC(CC(C3)C1)C2)c1ccccc1,25.9%
18,CNC(=O)Cc1ccc(-c2cc(OC)ccc2F)cc1,57.2% (active)
19,COc1cc(C=c2sc(=CC(=O)c3ccco3)[nH]c2=O)cc(Br)c1O,91.2% (active)
20,Cc1nn(-c2ccc(C(F)(F)F)cc2)c(C)c1[C@@H]1C=C[C@@H](NCc2ccc(N(C)C)cc2)C1,78.3% (active)
21,CN(Cc1csc(-c2ccccc2)n1)Cc1nc(Cc2cccc(F)c2)no1,90.6% (active)
22,Fc1ccc(-c2nnn(CCCc3n[nH]c(Cc4ccccc4)n3)n2)cc1,37.6%

row,Structure (SMILES),inhibition
1,O=C1C(=O)N(C2CCCC2)C(=O)N1CC1CCCCC1,-11.3%
2,CCC(Sc1ncnc2c1nnn2-c1ccc(F)cc1)C(=O)OC (configuration not stated),42.6%
3,FC1(F)Oc2ccc(NCc3nc(-c4ccsc4)no3)cc2O1,48.7%
4,CCCc1cc(=O)[nH]c(-n2nc(C)cc2NC(=O)c2ccc(OCC)cc2)n1,100% (active)
5,COc1ccc(Oc2ccc(C(=O)N[C@H]3CCCC[C@@H]3O)cc2)cc1,80.8% (active)
6,Cc1sc2ncnc(NC3CCCCC3C)c2c1C (configuration not stated),84.5% (active)
7,CC1(CCc2ccccc2)CCN(c2cn[nH]c(=O)c2Cl)C1 (configuration not stated),71.2% (active)
8,O=C(Nc1ccc(-c2ccccc2)cc1)N[C@@H](Cc1ccccc1)C(=O)N1CCC(C(=O)N2CCCCC2)CC1,76.3% (active)
9,Clc1ccc2nc(NN=Cc3ccccn3)nc(-c3ccccc3)c2c1,92.1% (active)
10,Cc1cccc(OCCCn2c(=O)oc3ccccc32)c1,-23.7%
11,COc1ccccc1-c1cc(=O)c2cccc(OC)c2o1,-0.59%
12,CN=c1scc(-c2ccco2)n1N=Cc1cc(Br)c(O)c(OC)c1,82.5% (active)
13,C(=NN1CCOCC1)c1cn(-c2ccccc2)nc1-c1cc2ccccc2o1,88.6% (active)
14,O=c1nc(/C=C/c2cccc3ccccc23)cc(C(F)(F)F)[nH]1,-5.05%
15,O=C1NC(=NC2CCCC2)SC1=Cc1cc2c(cc1Br)OCO2,63.1% (active)
16,Cc1cnc(NC(=O)c2ccc(N(C)C3CCCCC3)cc2)s1,45.9%
17,O=C(NCCOc1ccc(C(F)(F)F)cc1)C1CSc2ccccc2O1 (configuration not stated),77.1% (active)
18,CCCC(C)C1(CC)C(=O)NC(=S)NC1=O (configuration not stated),32.6%
19,CNc1cc(C)nc(NCc2cc(C)cc3c(C)c(C)[nH]c23)n1,41.1%
20,Brc1cccc(OCCN2CCc3ccccc3C2)c1,38.6%
21,O=C(CSc1ncnc2c1nnn2Cc1ccc(F)cc1)N1CCCCCC1,-40.9%
22,O=C(CCl)c1ccc(NC(=O)c2ccco2)cc1,44.1%

row,Structure (SMILES),inhibition
1,CC(NC(=O)CCl)c1cccc2ccccc12 (configuration not stated),86.2% (active)
2,O=C1NC2(CCN(C(=O)Nc3ccc(C(F)(F)F)cc3)CC2)Nc2cc(Cl)ccc21,-1.82%
3,COCCCN=C1NN=C(c2cc(C)n(Cc3ccco3)c2C)CS1,63.8% (active)
4,C/C(=C/C(=O)C(C#N)c1nc2cc(Cl)ccc2s1)C1CC1 (configuration not stated),63.6% (active)
5,O=[N+]([O-])c1ccc(CON=Cc2ccc(Cl)cc2Cl)cc1,-5.39%
6,O=[N+]([O-])c1cnc(Nc2cccc(Cl)c2)c([N+](=O)[O-])c1,97.7% (active)
7,CN(Cc1cccc(-n2cccn2)c1)Cc1nc(Cc2ccccc2Cl)no1,inactive
8,COc1ccc(Oc2ccc(CNCc3ccc(C)s3)cn2)cc1,78.2% (active)
9,COc1ccc(-c2c(C)noc2-c2ccc(OC)cc2O)cc1,16.2%
10,O=C(CSc1nnc2ccccn12)Nc1c(Cl)c(Cl)cc(Cl)c1Cl,-1.75%
11,O=c1c(-c2ccccc2)c1-c1ccccc1,86.5% (active)
12,Cc1nc2cc(OCc3cc(C(=O)N4CCN(C)C(c5ccccc5)C4)no3)ccc2s1 (configuration not stated),10.6%
13,CC(CNC(=O)CCc1nnc(CCC2CCCCC2)o1)c1ccccc1 (configuration not stated),57.9% (active)
14,CC(Nc1nccc(C(F)(F)F)n1)c1ccc(C#N)cc1 (configuration not stated),22.5%
15,O=S(=O)(Nc1nc2ccccc2nc1Nc1ccc2c(c1)OCO2)c1cccc2nsnc12,-10.2%
16,Cc1nc(N2CCCCC2)c2c3c(sc2n1)CC(C)CC3 (configuration not stated),-32.2%
17,CC(C)COc1ccc(NC(=O)c2ccnnc2)cc1Cl,50.1% (active)
18,COc1ccc(CC(=O)Nc2cc(-c3cccs3)nn2-c2nc(C(C)C)cc(=O)[nH]2)cc1,100% (active)
19,CCCc1cc(=O)[nH]c(-n2nc(C)cc2NC(=O)c2ccc(C(F)(F)F)cc2)n1,102% (active)
20,CCOC(=O)Cc1csc(NC(=S)NC(=O)c2cccs2)n1,88% (active)
21,CC1(C)C(C=C(Cl)Cl)C1C(=O)OCc1cccc(Oc2ccccc2)c1 (configuration not stated),-12.7%
22,CN(CCC1CCCCO1)c1nncc(-c2ccccc2)n1 (configuration not stated),52.4% (active)

row,Structure (SMILES),inhibition
1,Cn1ccc(CC(=O)N2CCCC(C(=O)Nc3ccc(-c4ccco4)cc3)C2)c1 (configuration not stated),84.1% (active)
2,O=S(=O)(NC(C1CC1)C1CC1)c1cccc(Br)c1,14.3%
3,CCCOC(=O)c1cc(Br)ccc1NC(=O)c1ccc(C)nc1,8.93%
4,O=C(O)CCc1nc2ccccc2oc1=O,67.4% (active)
5,CCOc1nc(NC(C)c2ccccc2)ncc1Br (configuration not stated),28%
6,O=C(/C=C/c1ccc(O)c(O)c1)OCCc1ccccc1,102% (active)
7,C=CCNC(=O)c1cccc(I)c1,-37.8%
8,O=C(NNc1ccccc1)C(O)C(O)C(=O)NNc1ccccc1 (configuration not stated),83.3% (active)
9,CCOC(=O)c1ccccc1Nc1nnc(C(C)(C)C)c(=O)[nH]1,32.2%
10,C=CCn1cnc2c(c1=O)c1nc3ccccc3nc1n2CCC(C)C,12.7%
11,CC(NC(=O)c1c(O)nc2sccn2c1=O)c1ccccc1 (configuration not stated),90.9% (active)
12,O=S(=O)(Nc1ccc2c(c1)CCC2)c1ccc(F)cc1,-4.64%
13,O=C(Nc1cccc([N+](=O)[O-])c1)C1COc2ccccc2O1 (configuration not stated),97.2% (active)
14,O=C(NC1CCCCC1)c1ccc(C(F)(F)F)nc1,57.1% (active)
15,CCOC(=O)C1(Cc2cccc(OC)c2)CCN(CC#Cc2ccccc2)CC1,28.5%
16,COc1ccc(Nc2ncnc3c2cnn3Cc2ccc(C)cc2)cc1,23.5%
17,CCc1ccc(NC(=O)CNc2ccc(F)c(F)c2F)cc1,96.5% (active)
18,Clc1ccc2c(c1)C(N1CCNCC1)=Nc1ccccc1O2,81.5% (active)
19,Cc1cc(-c2nc3c(C)cccc3o2)ccc1NC(=O)C(C)C,58.5% (active)
20,O=C(O)COc1ccccc1-c1nc(-c2ccccc2)c(-c2ccccc2)[nH]1,13.8%
21,CC(C)n1c(CCC(=O)O)ccc1-c1ccc(Br)cc1,50.3% (active)
22,O=C(NC1CCC(c2ccccc2)CC1)c1n[nH]c2ccccc12 (configuration not stated),25.1%

row,Structure (SMILES),inhibition
1,Cc1cc(=O)[nH]c(-n2nc(C)cc2NC(=O)/C=C/c2ccc3c(c2)OCO3)n1,101% (active)
2,Cc1ccc(-c2c(C)nn3c(NCC(C)C)cc(C)nc23)cc1,47.5%
3,COc1cccc(OC)c1OCCCOc1ccc(C)cc1Cl,47.8%
4,Fc1ccc(-c2cc(CNc3nccc(C4CCCC4)n3)no2)cc1,44.8%
5,Cc1ccccc1C1CC(N(C(=O)c2ccc(Br)cc2)C2CC2)C1 (configuration not stated),82.4% (active)
6,Fc1cccc(Cl)c1C1Nc2cccc3cccc(c23)N1,-12.9%
7,O=C(Nc1ccc(-n2cccn2)nc1)C1CC(c2cccc(F)c2)=NO1 (configuration not stated),14.1%
8,CC(Sc1n[nH]c(-c2ccc(Cl)cc2)n1)C(=O)NCc1ccco1 (configuration not stated),42%
9,O=C(NCc1ccc(OCC2CC2)nc1)c1cccc2cn[nH]c12,79.9% (active)
10,O=C1N=c2ccc(Br)cc2=C1c1sc(NS(=O)(=O)Cc2ccccc2)nc1O,16.2%
11,COc1cccc(OC)c1OCCCOc1ccc(Cl)cc1Cl,89.4% (active)
12,COCc1ccc(C(=O)N2CCCC(Nc3ccc(C(C)C)cc3)C2)s1 (configuration not stated),21.9%
13,CCOc1ccc(/C=N\Nc2nc(-c3ccc(OC)c(OC)c3)cs2)cc1,79.8% (active)
14,CCCc1cc(=O)oc2cc(O)ccc12,55.5% (active)
15,Cc1cc(NC(=O)CN2CCOC(C)C2)ccc1Br (configuration not stated),16.5%
16,O=C(Nc1ccc(SCc2cccnc2)cc1)C1=COCCO1,61% (active)
17,Cc1csc(NC(=O)COc2c(C)cc(Cl)cc2C)n1,73.9% (active)
18,O=S1(=O)C(c2ccccc2)=CC1c1ccccc1 (configuration not stated),49.3%
19,COc1cccc(Nc2nc(C(N)CCc3ccccc3)cs2)n1 (configuration not stated),82.2% (active)
